Sampled rows, rich in hits. Any-hit rate of the full collection: about 10%.
HEK cytotox = kills HEK 293 cells | Potency, µM (highest dose often 115 µM), without a hit: at the top dose activity change, negative = cytotoxicity, usual class: inhibitors | 6.6% of 94,000 active | HEK 293 viability, ATP luminescence (CellTiter-Glo), 48-72 h; also: % is scaled to controls: 0 for no effect and ±100 for the full control effect; nearly all actives have a fitted effect of over 60% in size
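ATP-coupled CellTiter-Glo luminescence served as viability read-out, recorded 10 min after reagent addition at room temperature. HEK 293 cells, 250 cells/well, had been incubated with pintool-transferred compound for 48 or 72 hr at 37 degree Celsius.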
NIH3T3 tox = cytotoxic compounds in NIH 3T3 cells. NIH 3T3 viability, CellTiter-Glo ATP luminescence, 48-72 h. Potency, µM (top dose mostly 96.7 µM), for inactives: at the highest dose activity change, negative = cytotoxicity, usual class: inhibitors. 4.3% of 94,000 active; also: % is scaled to controls: 0 for no effect and ±100 for the full control effect; nearly all actives have a fitted effect of over 55% in size
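Viability of NIH 3T3 cells after 48 or 72 hr compound treatment at 37 °C was assessed by CellTiter-Glo, with luminescence imaged following a 10 min room-temperature step.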
GPT2 inhibitor = inhibitors of human GPT2 alanine aminotransferase; Recombinant GPT2, coupled pyruvate oxidase/HRP Amplex Red fluorescence; Potency, µM (top dose mostly 57.7 µM), for inactives: top-dose activity change, negative = inhibition, hits mostly inhibitors; 0.25% of 100,000 active; also: % is scaled to controls: 0 for no effect and ±100 for the full control effect; nearly all actives have a fitted effect of over 60% in size
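Fluorescence of coupled pyruvate oxidase/HRP/Amplex Red system (50uM Amplex, 30 min, dark) reports pyruvate formed by GPT2. Enzyme reaction: 10ng/uL GPT2, 2mM L-alanine, 250uM a-KG, 30 min room temperature, pH 7.5; 50uM AOA control.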
Luciferase inh = inhibitors of firefly (Photinus pyralis) luciferase; P08659; purified P. pyralis luciferase, luminescence, biochemical; Potency, µM (doses to about 115 µM), actives largely listed as inhibitors; 2.5% of 76,000 active; also: % is scaled to controls: 0 for no effect and ±100 for the full control effect; nearly all actives have a fitted effect of over 65% in size
Target sequence (P08659 whole entry, looked up): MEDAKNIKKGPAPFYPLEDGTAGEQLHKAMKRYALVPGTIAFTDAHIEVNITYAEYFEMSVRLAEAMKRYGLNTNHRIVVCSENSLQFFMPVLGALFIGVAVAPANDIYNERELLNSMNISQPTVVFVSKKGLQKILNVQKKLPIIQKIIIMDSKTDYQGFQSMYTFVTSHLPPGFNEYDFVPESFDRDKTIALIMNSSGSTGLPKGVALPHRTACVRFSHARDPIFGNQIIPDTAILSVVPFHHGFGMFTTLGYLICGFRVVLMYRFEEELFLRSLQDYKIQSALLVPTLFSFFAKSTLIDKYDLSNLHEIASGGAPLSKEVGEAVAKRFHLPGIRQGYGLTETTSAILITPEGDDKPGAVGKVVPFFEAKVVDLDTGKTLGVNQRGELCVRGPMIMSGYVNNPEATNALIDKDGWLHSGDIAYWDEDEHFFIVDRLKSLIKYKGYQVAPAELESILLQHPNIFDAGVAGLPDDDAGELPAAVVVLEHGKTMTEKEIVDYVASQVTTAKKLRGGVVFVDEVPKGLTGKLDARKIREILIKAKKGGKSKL
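Inhibitors were tested against purified firefly luciferase in a biochemical, low-substrate format (both substrates at 10uM) and luminescence measured with a CCD imager.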
hNpr1 antagonist = antagonists of human natriuretic peptide receptor Npr1; 1.6% of 76,000 active; HEK293 hNpr1 GloSensor cGMP, ANP-stimulated luminescence; P16066; Potency, µM (top dose mostly 46.3 µM), inactives show top-dose activity change, negative = inhibition, actives largely listed as inhibitors; calls by dose curve; also: % is scaled to controls: 0 for no effect and ±100 for the full control effect; nearly all actives have a fitted effect of over 60% in size
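HEK293 cells stably expressing human Npr1 and cGMP GloSensor pGS-40F, loaded 2 h with 2% GloSensor reagent, given compound 30 min at room temperature. Luminescence read before and 20 min after 0.1 nM hNppA.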
Npr1 antag conf = hNpr1 antagonism, confirmation assay; AID 1347044; HEK293 hNpr1 cGMP GloSensor luminescence, ANP-stimulated; shares compounds with hNpr1 antagonist; Potency, µM (highest dose often 57.6 µM), inactives show at the top dose activity change, negative = inhibition, usual class: inhibitors; 76% of 1,400 active; calls by dose curve; also: nearly all actives have a fitted effect of over 70% in size
Npr2 selectivity = antagonizes human Npr2, subtype selectivity check; HEK293 hNpr2 GloSensor cGMP luminescence, CNP-stimulated; shares compounds with hNpr1 antagonist; Potency, µM (doses to about 57.6 µM), for the others: at the highest dose activity change, negative = inhibition, actives largely listed as inhibitors; 67% of 1,400 active; calls by dose curve; also: nearly all actives have a fitted effect of over 70% in size
FLuc counter = counter-screen for Npr1 antagonists: firefly luciferase inhibitors; 0.7% of 1,400 active; purified FLuc enzyme, luminescence, Km substrate; shares compounds with hNpr1 antagonist; Potency, µM (titrated, usually from 57.6 µM), inactives show top-dose activity change, negative = inhibition, actives largely listed as inhibitors; also: series mostly up to about 58 µM; 0% is about no effect
GloSensor cGMP = reduces cGMP signal in GloSensor control cells. shares compounds with hNpr1 antagonist. HEK293 GloSensor cGMP, SNP-stimulated, luminescence. Potency, µM (highest dose often 57.6 µM), without a hit: at the highest dose activity change, negative = inhibition, hits mostly inhibitors. 69% of 1,400 active; calls by dose curve; also: % is scaled to controls: 0 for no effect and ±100 for the full control effect; nearly all actives have a fitted effect of over 70% in size
* marks the source's active call; other numbers are inactive results; [ ] = remark or other dose. Unless noted, calls follow the shape of the dose curve; as a rule, active = well fitted curve in the direction sought with a large enough effect; inconclusive = small, poorly fitted or top-dose-only effect, or another doubt; inactive = no such curve, though single readings can be large; an effect the other way counts as inactive or inconclusive. Potency is read from the fitted curve at half-maximal effect.

Results for O=C(CCC[C@H]1NC[C@@H]2C[C@H]1CN(Cc1ccccc1)C2)N1CCN(Cc2ccccc2F)CC1 ?
HEK cytotox: inconclusive; NIH3T3 tox: inconclusive; GPT2 inhibitor: inconclusive; Luciferase inh: inactive; hNpr1 antagonist: -3%

What do the screens show for `Cc1nn2c(c1-c1ccccc1Oc1ccccc1)N(CC1CC1)CCC2`?
HEK cytotox: 28µM*; NIH3T3 tox: 32µM*; GPT2 inhibitor: -3%[88.5 µM]; Luciferase inh: inactive; hNpr1 antagonist: inconclusive; Npr1 antag conf: 40µM*; Npr2 selectivity: 35µM*; FLuc counter: -11%[86.2 µM]; GloSensor cGMP: 40µM*

What do the screens show for `Clc1ccc(C2Cn3nnc(-c4nc(-c5ccccc5Br)no4)c3CO2)cc1` (stereo unspecified)?
HEK cytotox: -19%; NIH3T3 tox: -10%; GPT2 inhibitor: inactive; Luciferase inh: inactive; hNpr1 antagonist: 1%

How did COc1cccc(NC(=O)C2(C)CCCc3cnc(N(C)C)nc32)c1 (stereo unspecified) do in these assays?
HEK cytotox: inconclusive; NIH3T3 tox: inconclusive; GPT2 inhibitor: inconclusive; Luciferase inh: inactive; hNpr1 antagonist: -3%[70.6 µM]

Results for CCCc1ncncc1C(=O)N1CCc2onc(-c3ccccc3F)c2C1 ?
HEK cytotox: -3%; NIH3T3 tox: 0%; GPT2 inhibitor: inactive; Luciferase inh: inactive; hNpr1 antagonist: 5%

How did O=C(Nc1cccc(Cl)c1)C1CCCN(Cc2cccc(-c3ccc(F)cc3F)c2)C1 (stereo unspecified) do in these assays?
HEK cytotox: inconclusive; NIH3T3 tox: inconclusive; GPT2 inhibitor: -2%

What do the screens show for `Cc1cccc(-c2noc([C@@H]3C[C@@H](O)CN3Cc3cccc(C#N)c3)n2)c1`?
HEK cytotox: inconclusive; NIH3T3 tox: inconclusive; GPT2 inhibitor: 4%[88.5 µM]; Luciferase inh: inconclusive; hNpr1 antagonist: -15%[70.6 µM]

What do the screens show for `Cc1cc(F)ccc1OC1CN(Cc2ccsc2)C1`?
HEK cytotox: inconclusive; NIH3T3 tox: inconclusive; GPT2 inhibitor: -1%[88.5 µM]; Luciferase inh: inactive; hNpr1 antagonist: -1%[70.6 µM]

How did COc1ccc(OC)c(-c2cnc3[nH]cc(CC(N)=O)c3c2)c1 do in these assays?
HEK cytotox: -26%[172 µM]; NIH3T3 tox: inconclusive; GPT2 inhibitor: -8%[88.5 µM]; Luciferase inh: inactive; hNpr1 antagonist: inconclusive

What do the screens show for `COc1ccc(C(=O)N2CCN(c3cc(-c4ccc(Cl)cc4)[nH]n3)CC2)cc1`?
HEK cytotox: 35µM*; NIH3T3 tox: 7.1µM*; GPT2 inhibitor: -7%; Luciferase inh: inactive; hNpr1 antagonist: 8.9µM*; Npr1 antag conf: 15µM*; Npr2 selectivity: 17µM*; FLuc counter: -1%; GloSensor cGMP: 11µM*

What do the screens show for `O=C(c1ccccc1)N1CCC2(CC1)N=C(c1ccc(Br)cc1)NO2`?
HEK cytotox: inconclusive; NIH3T3 tox: inconclusive; GPT2 inhibitor: inactive; Luciferase inh: inactive; hNpr1 antagonist: 16µM*; Npr1 antag conf: 27µM*; Npr2 selectivity: inconclusive; FLuc counter: 1%; GloSensor cGMP: inconclusive

Results for CCN(CC)c1ccc(C(=O)N2CCCC(n3cc(-c4noc(C)n4)nn3)C2)cc1 (stereo unspecified) ?
HEK cytotox: -20%; NIH3T3 tox: -28%; GPT2 inhibitor: inactive; Luciferase inh: inactive; hNpr1 antagonist: -10%

What do the screens show for `COc1ccc(-c2cn3c(n2)CO[C@@H](CNS(=O)(=O)c2ccc(C)cc2)C3)cc1`?
HEK cytotox: -12%[172 µM]; NIH3T3 tox: -32%[174 µM]; GPT2 inhibitor: -54%[88.5 µM]; Luciferase inh: inactive; hNpr1 antagonist: 28µM*; Npr1 antag conf: 31µM*; Npr2 selectivity: 31µM*; FLuc counter: inconclusive; GloSensor cGMP: 28µM*

Results for C[C@H]1CCCN1C(=O)c1nnc(COc2cccc(Cl)c2)n1-c1ccccc1 ?
HEK cytotox: inconclusive; NIH3T3 tox: inconclusive; GPT2 inhibitor: inactive; Luciferase inh: inactive; hNpr1 antagonist: -3%[70.6 µM]

What do the screens show for `COCCNC(=O)C1CCc2nnc(-c3cccc(C(F)(F)F)c3)n21` (stereo unspecified)?
HEK cytotox: 1%; NIH3T3 tox: -24%; GPT2 inhibitor: -6%

Results for O=C(NCc1ccccc1Cl)c1csc(N2CCN(c3ccc(F)cc3)CC2)n1 ?
HEK cytotox: inconclusive; NIH3T3 tox: inconclusive; GPT2 inhibitor: inactive; Luciferase inh: inactive; hNpr1 antagonist: 11µM*; Npr1 antag conf: 22µM*; Npr2 selectivity: 22µM*; FLuc counter: -7%; GloSensor cGMP: 19µM*

How did CNC(=O)CCn1ncc2cc(OCc3ccccc3-c3cccc(O)c3)ccc21 do in these assays?
HEK cytotox: 79µM*; NIH3T3 tox: inconclusive; GPT2 inhibitor: inactive; Luciferase inh: inconclusive; hNpr1 antagonist: 11µM*; Npr1 antag conf: 20µM*; Npr2 selectivity: 18µM*; FLuc counter: inconclusive; GloSensor cGMP: 13µM*

What do the screens show for `Cc1ccc2oc([C@H]3CCN(Cc4cccc(Cl)c4)C3)nc2c1`?
HEK cytotox: inconclusive; NIH3T3 tox: inconclusive; GPT2 inhibitor: -6%[88.5 µM]; Luciferase inh: inactive; hNpr1 antagonist: -27%[70.6 µM]

How did O=C([C@@H]1C[C@H](Oc2ccccc2)CN1C(=O)c1cc2ccccc2[nH]1)N1CCCC1 do in these assays?
HEK cytotox: -1%; NIH3T3 tox: -13%; GPT2 inhibitor: 0%; Luciferase inh: inactive; hNpr1 antagonist: 4%
